# Read-outs that look alike come from different tables or passages of the source.
# Experiments:
# DAPK1 = details: concentration: 1 μM, replicates: in singlicate; n = 1
# DAPK2 = details: concentration: 1 μM, replicates: in singlicate; n = 1
# DAPK3 = details: concentration: 1 μM, replicates: in singlicate; n = 1
# DCAMKL1 = system: T1, DCAMKL1; details: concentration: 1 μM, replicates: in singlicate; n = 1
# T1 construct: gene DCLK1
# DCAMKL2 = system: T2, DCAMKL2; details: concentration: 1 μM, replicates: in singlicate; n = 1
# T2 construct: gene DCLK2
# DCAMKL3 = system: T3, DCAMKL3; details: concentration: 1 μM, replicates: in singlicate; n = 1
# T3 construct: gene DCLK3
# DDR1 = details: concentration: 1 μM, replicates: in singlicate; n = 1
# DDR2 = details: concentration: 1 μM, replicates: in singlicate; n = 1
# DLK = system: T4, DLK; details: concentration: 1 μM, replicates: in singlicate; n = 1
# T4 construct: gene MAP3K12
# DMPK2 = system: T5, DMPK2; details: concentration: 1 μM, replicates: in singlicate; n = 1
# T5 construct: gene CDC42BPG
# DMPK = details: concentration: 1 μM, replicates: in singlicate; n = 1
# DRAK1 = system: T6, DRAK1; details: concentration: 1 μM, replicates: in singlicate; n = 1
# T6 construct: gene STK17A
# DRAK2 = system: T7, DRAK2; details: n = 1
# T7 construct: gene STK17B
# DYRK1A = details: concentration: 1 μM, replicates: in singlicate; n = 1
# DYRK1B = details: concentration: 1 μM, replicates: in singlicate; n = 1
# DYRK2 = details: concentration: 1 μM, replicates: in singlicate; n = 1
# EGFR = details: concentration: 1 μM, replicates: in singlicate; n = 1
# EIF2AK1 = details: concentration: 1 μM, replicates: in singlicate; n = 1
# EPHA1 = details: concentration: 1 μM, replicates: in singlicate; n = 1
# EPHA2 = details: concentration: 1 μM, replicates: in singlicate; n = 1
# [1] = concentration: 1 μM, replicates: in singlicate
# 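Further: KINOMEscan kinase panel screen.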
compound,measurement,setting,value
Cl.Nc1ncnc2occ(-c3ccc(NC(=O)Nc4cc(C(F)(F)F)ccc4F)cc3)c12 [SB-707548],%Inh,DAPK1,24%
same,%Inh,DAPK2,14%
same,%Inh,DAPK3,14%
same,%Inh,DCAMKL1,17%
same,%Inh,DCAMKL2,4%
same,%Inh,DCAMKL3,0%
same,%Inh,DDR1,100%
same,%Inh,DDR2,98.3%
same,%Inh,DLK,21%
same,%Inh,DMPK2,24%
same,%Inh,DMPK,0%
same,%Inh,DRAK1,0%
same,%Inh,DRAK2; [1],0%
same,%Inh,DYRK1A,0%
same,%Inh,DYRK1B,0%
same,%Inh,DYRK2,14%
same,%Inh,EGFR,30%
same,%Inh,EIF2AK1,0%
same,%Inh,EPHA1,79%
same,%Inh,EPHA2,97.5%
Nc1nc(-c2ccc3c(N)n[nH]c3c2)cc(N2CCCC2)n1 [GSK2227430],%Inh,DAPK1,0%
same,%Inh,DAPK2,0%
same,%Inh,DAPK3,1%
same,%Inh,DCAMKL1,13%
same,%Inh,DCAMKL2,0%
same,%Inh,DCAMKL3,0%
same,%Inh,DDR1,7%
same,%Inh,DDR2,3%
same,%Inh,DLK,0%
same,%Inh,DMPK2,0%
same,%Inh,DMPK,0%
same,%Inh,DRAK1,73%
same,%Inh,DRAK2; [1],0%
same,%Inh,DYRK1A,9%
same,%Inh,DYRK1B,4%
same,%Inh,DYRK2,37%
same,%Inh,EGFR,2%
same,%Inh,EIF2AK1,0%
same,%Inh,EPHA1,0%
same,%Inh,EPHA2,12%
O=c1cc(N2CCOCC2)nc2n(Cc3cccc(F)c3)ccn12 [GSK2297430],%Inh,DAPK1,0%
same,%Inh,DAPK2,0%
same,%Inh,DAPK3,0%
same,%Inh,DCAMKL1,0%
same,%Inh,DCAMKL2,0%
same,%Inh,DCAMKL3,2%
same,%Inh,DDR1,0%
same,%Inh,DDR2,1%
same,%Inh,DLK,23%
same,%Inh,DMPK2,4%
same,%Inh,DMPK,12%
same,%Inh,DRAK1,5%
same,%Inh,DRAK2; [1],0%
same,%Inh,DYRK1A,26%
same,%Inh,DYRK1B,0%
same,%Inh,DYRK2,5%
same,%Inh,EGFR,32%
same,%Inh,EIF2AK1,0%
same,%Inh,EPHA1,14%
same,%Inh,EPHA2,9%
COc1ccc(S(=O)(=O)NC2CCN(c3cc(C)nc(Nc4cccc(C#N)c4)n3)CC2)cc1.O=C(O)C(F)(F)F [GSK1653539],%Inh,DAPK1,0%
same,%Inh,DAPK2,0%
same,%Inh,DAPK3,23%
same,%Inh,DCAMKL1,0%
same,%Inh,DCAMKL2,0%
same,%Inh,DCAMKL3,34%
same,%Inh,DDR1,0%
same,%Inh,DDR2,9%
same,%Inh,DLK,0%
same,%Inh,DMPK2,0%
same,%Inh,DMPK,0%
same,%Inh,DRAK1,0%
same,%Inh,DRAK2; [1],0%
same,%Inh,DYRK1A,6%
same,%Inh,DYRK1B,39%
same,%Inh,DYRK2,12%
same,%Inh,EGFR,18%
same,%Inh,EIF2AK1,0%
same,%Inh,EPHA1,0%
same,%Inh,EPHA2,0%
COc1ccc(CNC(=O)NC2CCN(c3ccnc(Nc4ccc(OC)cc4)n3)C2)cc1 (stereo not drawn) [GSK1379727],%Inh,DAPK1,0%
same,%Inh,DAPK2,0%
same,%Inh,DAPK3,20%
same,%Inh,DCAMKL1,11%
same,%Inh,DCAMKL2,0%
same,%Inh,DCAMKL3,5%
same,%Inh,DDR1,0%
same,%Inh,DDR2,20%
same,%Inh,DLK,50%
same,%Inh,DMPK2,0%
same,%Inh,DMPK,0%
same,%Inh,DRAK1,0%
same,%Inh,DRAK2; [1],0%
same,%Inh,DYRK1A,20%
same,%Inh,DYRK1B,0%
same,%Inh,DYRK2,0%
same,%Inh,EGFR,18%
same,%Inh,EIF2AK1,0%
same,%Inh,EPHA1,0%
same,%Inh,EPHA2,14%
Cc1cccc(-c2nc(-c3ccc(S(C)(=O)=O)cc3)sc2-c2ccncc2)c1,%Inh,DAPK1,4%
same,%Inh,DAPK2,0%
same,%Inh,DAPK3,0%
same,%Inh,DCAMKL1,0%
same,%Inh,DCAMKL2,0%
same,%Inh,DCAMKL3,0%
same,%Inh,DDR1,0%
same,%Inh,DDR2,9%
same,%Inh,DLK,0%
same,%Inh,DMPK2,53%
same,%Inh,DMPK,0%
same,%Inh,DRAK1,0%
same,%Inh,DRAK2; [1],0%
same,%Inh,DYRK1A,0%
same,%Inh,DYRK1B,7%
same,%Inh,DYRK2,0%
same,%Inh,EGFR,0%
same,%Inh,EIF2AK1,1%
same,%Inh,EPHA1,0%
same,%Inh,EPHA2,10%
COc1cc2c(cc1OC[C@@H](O)CO)ncc1c3ccc(C#N)cc3[nH]c21,%Inh,DAPK1,6%
same,%Inh,DAPK2,6%
same,%Inh,DAPK3,13%
same,%Inh,DCAMKL1,0%
same,%Inh,DCAMKL2,0%
same,%Inh,DCAMKL3,34%
same,%Inh,DDR1,0%
same,%Inh,DDR2,0%
same,%Inh,DLK,65%
same,%Inh,DMPK2,0%
same,%Inh,DMPK,0%
same,%Inh,DRAK1,98.7%
same,%Inh,DRAK2; [1],99.7%
same,%Inh,DYRK1A,99%
same,%Inh,DYRK1B,83%
same,%Inh,DYRK2,86%
same,%Inh,EGFR,0%
same,%Inh,EIF2AK1,0%
same,%Inh,EPHA1,4%
same,%Inh,EPHA2,0%
CSc1ccc(-c2cc3ncnc(SCC(=O)O)c3s2)cc1,%Inh,DAPK1,12%
same,%Inh,DAPK2,0%
same,%Inh,DAPK3,0%
same,%Inh,DCAMKL1,0%
same,%Inh,DCAMKL2,15%
same,%Inh,DCAMKL3,8%
same,%Inh,DDR1,0%
same,%Inh,DDR2,8%
same,%Inh,DLK,44%
same,%Inh,DMPK2,0%
same,%Inh,DMPK,0%
same,%Inh,DRAK1,37%
same,%Inh,DRAK2; 1 µM,97.7%
same,%Inh,DYRK1A,0%
same,%Inh,DYRK1B,0%
same,%Inh,DYRK2,0%
same,%Inh,EGFR,27%
same,%Inh,EIF2AK1,12%
same,%Inh,EPHA1,11%
same,%Inh,EPHA2,0%
CC(C)Oc1ccc2c(-c3ccnc(Nc4ccc(N5CCN(C)CC5)cc4)n3)cnn2n1 [GW696155],%Inh,DAPK1,97.9%
same,%Inh,DAPK2,90.3%
same,%Inh,DAPK3,99.6%
same,%Inh,DCAMKL1,93.5%
same,%Inh,DCAMKL2,91%
same,%Inh,DCAMKL3,99.2%
same,%Inh,DDR1,45%
same,%Inh,DDR2,74%
same,%Inh,DLK,89%
same,%Inh,DMPK2,13%
same,%Inh,DMPK,74%
same,%Inh,DRAK1,99.5%
same,%Inh,DRAK2; [1],94.5%
same,%Inh,DYRK1A,61%
same,%Inh,DYRK1B,61%
same,%Inh,DYRK2,91.6%
same,%Inh,EGFR,50%
same,%Inh,EIF2AK1,0%
same,%Inh,EPHA1,48%
same,%Inh,EPHA2,0%
Fc1ccc(-c2ncn(CCCN3CCOCC3)c2-c2cccnc2)cc1 [SB-211743],%Inh,DAPK1,9%
same,%Inh,DAPK2,0%
same,%Inh,DAPK3,28%
same,%Inh,DCAMKL1,19%
same,%Inh,DCAMKL2,6%
same,%Inh,DCAMKL3,3%
same,%Inh,DDR1,0%
same,%Inh,DDR2,24%
same,%Inh,DLK,0%
same,%Inh,DMPK2,0%
same,%Inh,DMPK,24%
same,%Inh,DRAK1,0%
same,%Inh,DRAK2; [1],0%
same,%Inh,DYRK1A,3%
same,%Inh,DYRK1B,0%
same,%Inh,DYRK2,24%
same,%Inh,EGFR,0%
same,%Inh,EIF2AK1,0%
same,%Inh,EPHA1,0%
same,%Inh,EPHA2,0%
O=c1cc(N2CCOCC2)nc2n(Cc3cccc4ccccc34)ccn12 [GSK2333389],%Inh,DAPK1,0%
same,%Inh,DAPK2,0%
same,%Inh,DAPK3,0%
same,%Inh,DCAMKL1,0%
same,%Inh,DCAMKL2,0%
same,%Inh,DCAMKL3,2%
same,%Inh,DDR1,14%
same,%Inh,DDR2,0%
same,%Inh,DLK,0%
same,%Inh,DMPK2,0%
same,%Inh,DMPK,0%
same,%Inh,DRAK1,0%
same,%Inh,DRAK2; [1],0%
same,%Inh,DYRK1A,20%
same,%Inh,DYRK1B,7%
same,%Inh,DYRK2,21%
same,%Inh,EGFR,0%
same,%Inh,EIF2AK1,0%
same,%Inh,EPHA1,8%
same,%Inh,EPHA2,0%
COc1cc2c(cc1OCCN1CCN(C)CC1)ncc1c3ccc(C#N)cc3[nH]c21,%Inh,DAPK1,44%
same,%Inh,DAPK2,0%
same,%Inh,DAPK3,7%
same,%Inh,DCAMKL1,40%
same,%Inh,DCAMKL2,0%
same,%Inh,DCAMKL3,100%
same,%Inh,DDR1,0%
same,%Inh,DDR2,8%
same,%Inh,DLK,78%
same,%Inh,DMPK2,0%
same,%Inh,DMPK,0%
same,%Inh,DRAK1,100%
same,%Inh,DRAK2; [1],100%
same,%Inh,DYRK1A,94.6%
same,%Inh,DYRK1B,62%
same,%Inh,DYRK2,60%
same,%Inh,EGFR,0%
same,%Inh,EIF2AK1,0%
same,%Inh,EPHA1,0%
same,%Inh,EPHA2,0%
